# Measurements reported in article PMC6792352, “Limited Chemical Structural Diversity Found to Modulate Thyroid Hormone Receptor in the Tox21 Chemical Library” (Environmental Health Perspectives, 2019).
# Counter-ions that a name gives are not always drawn.
# Test system: thyroid hormone receptor (endogenous TRα and TRβ)
# Set-up: species or system GH3-TRE-Luc (rat pituitary); GH3-TRE-Luc luciferase reporter, antagonist mode against 1 nM T3, loss of signal, qHTS
# Conditions: read-out: Average AC50 (uM) GH3-TRE-Antag, antagonist mode, 1 nM T3, no GH3 cytotoxicity hit
row,SMILES,AC50
1,CCN(CC)CCOC(=O)[C@H](Cc1cccc2ccccc12)C[C@H]1CCCO1 [Nafronyl oxalate],10.7 µM
2,"O=C(O)c1cc(Cl)cc(Cl)c1O [3,5-Dichlorosalicylic acid]",68.6 µM
3,CCCCCCC(=O)O[C@H]1CC[C@H]2[C@@H]3CCc4cc(O)ccc4[C@H]3CC[C@]12C [Estradiol enanthate],18.9 µM
4,O=C(c1ccc(F)cc1)C1CCN(CCn2c(=S)[nH]c3ccccc3c2=O)CC1 [Altanserin hydrochloride],46.6 µM
5,Brc1cc(Oc2cc(Br)c(Br)c(Br)c2Br)c(Br)c(Br)c1Br [Octabromodiphenyl ether],10.5 µM
6,O=C(OCc1ccccc1)c1ccc(O)cc1 [Benzylparaben],> 50 µM
7,C/C=C1/C(=O)C[C@H]2[C@@H]3CCC4=CC(=O)CC[C@]4(C)[C@H]3CC[C@]12C [Guggulsterone E],18 µM
8,CCc1ccc(C(=O)C(C)CN2CCCCC2)cc1 (stereo not drawn) [Eperisone hydrochloride],38.3 µM
9,CCCOc1ccc(S(=O)(=O)N2CCN(CC)CC2)cc1-c1nc2c(CC)n(Cc3ccccn3)nc2c(=O)[nH]1 [UK-343664],76.4 µM
10,CC(C)(C)c1ccc2c(S(=O)(=O)O)c(C(C)(C)C)ccc2c1 [Sodium dibunate],> 50 µM
11,CCCCN(CCCC)CCC(O)c1cc2c(Cl)cc(Cl)cc2c2cc(C(F)(F)F)ccc12 (stereo not drawn) [Halofantrine hydrochloride],15.6 µM
12,CCN(CC)CCO[C@H]1CC[C@@]2(C)C(=CC[C@@H]3[C@@H]2CC[C@]2(C)C(=O)CC[C@@H]32)C1 [3beta-(2-Diethylaminoethoxy)androst-5-en-17-one hydrochloride],22.5 µM
13,CC/C=C\C/C=C\C/C=C\CCCCCCCC(=O)OCC [Ethyl linolenate],65.3 µM
14,COC1=CC(=O)O[C@@H](/C=C/c2ccc3c(c2)OCO3)C1 [Methysticin],0.0476 µM
15,C[C@@H]1C[C@H]2[C@@H]3CCC4=CC(=O)C=C[C@]4(C)[C@@]3(Cl)[C@@H](O)C[C@]2(C)[C@@]1(OC(=O)c1ccco1)C(=O)CCl [Mometasone furoate],16.9 µM
16,C[C@H]1O[C@@H](O[C@H]2[C@@H](O)C[C@H](O[C@H]3[C@@H](O)C[C@H](O[C@H]4CC[C@@]5(C)[C@H](CC[C@@H]6[C@@H]5CC[C@]5(C)[C@@H](C7=CC(=O)OC7)CC[C@]65O)C4)O[C@@H]3C)O[C@@H]2C)C[C@H](O)[C@@H]1O [Digitoxin],40 µM
17,O=S(=O)(c1cccc2cnccc12)N1CCCNCC1 [Fasudil hydrochloride],30.1 µM
18,CCCCCCCCCCCCCCC[C@H](O)[C@@H](N)CO [Safingol],27.1 µM
19,OCCN1CCNCC1 [1-Piperazineethanol],74.1 µM
20,CCn1c2ccccc2c2cc(N)ccc21 [3-Amino-9-ethylcarbazole hydrochloride],46.6 µM
21,O=c1[nH]c(=O)n([C@H]2C[C@H](O)[C@@H](CO)O2)cc1F [Floxuridine],4.49 µM
22,CC(=O)O[C@]1(C(C)=O)CC[C@H]2[C@@H]3C=C(C)C4=CC(=O)CC[C@]4(C)[C@H]3CC[C@@]21C [Megestrol acetate],> 20 µM
23,"CCCCCCCCCC/C=C/C1CC(=O)OC1=O (stereo not drawn) [3-(Dodecenyl)dihydro-2,5-furandione]",> 90 µM
24,CCOc1ccc(Cc2nccc3cc(OCC)c(OCC)cc23)cc1OCC [Ethaverine hydrochloride],8.58 µM
25,C[C@]12CCC(=O)C=C1[C@@H]1C[C@@H]1[C@H]1[C@@H]3[C@@H]4C[C@@H]4[C@@]4(CCC(=O)O4)[C@@]3(C)CC[C@@H]12 [Drospirenone],21.9 µM
26,Cc1ccc(Cl)c(Nc2ccccc2C(=O)O)c1Cl [Meclofenamate sodium],30.6 µM
27,"ClC1C(Cl)C(Cl)C(Cl)C(Cl)C1Cl (stereo not drawn) [alpha-1,2,3,4,5,6-Hexachlorocyclohexane]",26.5 µM
28,Cc1ccccc1C(=O)Nc1cccc(OC(C)C)c1 [Mepronil],48.2 µM
29,Cc1nc2ccc(CN(C)c3ccc(C(=O)N[C@@H](CCC(=O)O)C(=O)O)s3)cc2c(=O)[nH]1 [Raltitrexed],0.18 µM
30,C[C@@H]1C[C@H]2[C@@H]3C[C@H](F)C4=CC(=O)C=C[C@]4(C)[C@@]3(F)[C@@H](O)C[C@]2(C)[C@@]1(O)C(=O)COC(=O)C(C)(C)C [Flumethasone pivalate],26.2 µM
